The supplement of paper PMC10681739

Experiments:
[1] = molecular target: T1, ETS1 (UniProt P14921); assay: ETS1 binding intensity (PBM fluorescence), ETS1 alone (arbitrary fluorescence units); higher = stronger binding; conditions: ETS1 concentration 1 nM; RUNX1 concentration 0 nM
T1 sequence: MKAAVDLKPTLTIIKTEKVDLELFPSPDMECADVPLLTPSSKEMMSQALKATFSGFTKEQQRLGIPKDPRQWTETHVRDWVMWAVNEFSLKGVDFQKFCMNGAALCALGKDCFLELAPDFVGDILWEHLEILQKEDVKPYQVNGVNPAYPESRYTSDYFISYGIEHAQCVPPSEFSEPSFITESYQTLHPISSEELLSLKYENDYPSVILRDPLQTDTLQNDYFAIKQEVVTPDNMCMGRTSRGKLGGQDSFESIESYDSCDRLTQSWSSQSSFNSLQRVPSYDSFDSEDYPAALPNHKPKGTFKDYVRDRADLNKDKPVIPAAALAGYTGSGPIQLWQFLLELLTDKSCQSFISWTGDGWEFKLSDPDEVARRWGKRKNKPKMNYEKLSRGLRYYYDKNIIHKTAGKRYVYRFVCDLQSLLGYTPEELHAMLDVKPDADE

[2] = molecular target: RUNX1 (UniProt Q01196); assay: RUNX1 binding intensity (PBM fluorescence) in presence of ETS1, normalised to RUNX1-only experiment (arbitrary fluorescence units); higher = stronger binding; conditions: RUNX1 concentration 2 nM; ETS1 concentration 25 nM
Method: (§1)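 Cooperative gcPBM on 36-bp genomic probes with neighbouring ETS1 and RUNX1 sites. Recombinant human RUNX1 (2 nM) was incubated alone or with ETS1 (25 nM) and detected with anti-RUNX1 antibody plus Alexa488 secondary. Values are medians over 4 replicate spots; the RUNX1+ETS1 data were normalised to the RUNX1-only data. The probes sit in constant array flanks that are not printed.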

[3] = molecular target: RUNX1 (UniProt Q01196); assay: RUNX1 binding intensity (PBM fluorescence), RUNX1 alone (arbitrary fluorescence units); higher = stronger binding; conditions: RUNX1 concentration 2 nM; ETS1 concentration 0 nM
Method: as §1
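Wherever RUNX1 binding intensity (PBM fluorescence) in presence of ETS1, normalised to RUNX1-only experiment is given: Full-length recombinant human ETS1 or RUNX1 bound to double-stranded 36-bp genomic probes on microarrays, detected by protein-specific primary antibody and Alexa488 secondary, spot fluorescence as median of four replicate spots.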
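Wherever RUNX1 binding intensity (PBM fluorescence), RUNX1 alone is given: Full-length recombinant human RUNX1 bound to double-stranded 36-bp genomic probes on a high-density microarray, scored as Alexa488 fluorescence per spot via anti-RUNX1 antibody, median of four replicate spots.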

RUNX1, sequence (Q01196 whole entry): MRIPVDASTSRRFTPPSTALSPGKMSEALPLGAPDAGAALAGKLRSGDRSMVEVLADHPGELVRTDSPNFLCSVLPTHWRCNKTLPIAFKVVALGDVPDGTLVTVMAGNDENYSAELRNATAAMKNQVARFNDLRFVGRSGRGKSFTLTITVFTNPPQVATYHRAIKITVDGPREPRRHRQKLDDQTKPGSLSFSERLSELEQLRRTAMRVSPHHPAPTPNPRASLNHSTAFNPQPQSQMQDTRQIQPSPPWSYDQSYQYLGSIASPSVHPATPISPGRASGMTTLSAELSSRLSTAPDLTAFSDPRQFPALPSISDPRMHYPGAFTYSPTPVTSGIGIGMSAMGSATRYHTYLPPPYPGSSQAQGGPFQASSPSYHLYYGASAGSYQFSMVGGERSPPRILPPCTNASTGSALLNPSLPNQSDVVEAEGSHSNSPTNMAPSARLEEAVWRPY

| Sequence | ETS1 binding intensity [1] | RUNX1 binding intensity [2] | RUNX1 binding intensity [3] |
| --- | --- | --- | --- |
| TGAGCACAGTATTTCCTGTGGTTTCTATTGCATTTC | 1010 | 3540 |  |
| CCTGCAGCAACAGGATGTGGTTTGAAAGGATGAAAG | 7250 | 6460 |  |
| ATGGTCCAGGAAGATAAGGGCTGAAAACCACCCACT |  | 824 |  |
| TCACATTTTGCCGGATGTGGGTTGAGGGCATGCTGC | 6680 | 8730 |  |
| CACTTCCTCCTCGGGGGCCTCAGAAAACCACAGGGC | 413 | 2790 |  |
| GGTGTGTTCTGGGGAGGAAGTGGGTTTTCAGGTTGT | 3820 | 1120 |  |
| CGGGACTTCCTGTCTTCCCTGTTGCGGAGCTCTGAA | 1720 | 2000 |  |
| ACCTGTAGGCGGAAGTCTGTGGCTTTATTTACACAG | 2340 | 1730 |  |
| GTCCCCGTAACAGGATGTGGTGAGCTGTTATACCAC | 6710 | 4520 | 802 |
| CCCCGGGAAGGGAAGTTTGTGGCGGAGGAGGTTCGT | 592 | 934 |  |
| AGACTCCATCCGCCATGTTGGATGCCGCAGATTCGC |  | 1050 |  |
| GAGTGCCGTTTCCCCCGCTCACCGCGGGCTAGGGAG |  | 1040 |  |
| TACCTAGACCCTTTCCGCCCTTACCGCGGCCAGACA |  | 1410 |  |
| GTGGTCGGGAGGGGAAGTGAGGCGGTTACCTCGGCG | 684 | 925 | 790 |
| GCCCGGAAGCGCGACGCTGGAGCTGCGGGGTTACCA | 773 | 882 |  |
| CCATGCACAACAGGATGTGGTTAGACAGTCAAAATT | 6700 | 11900 |  |
| CTCTGCCCGCTTCCGCTGGCGGTACCTCAGAGCCGC | 919 | 4710 |  |
| CCAGCGGAAAGCCGGTCAGGGGGAACCGCGGCGGGG |  | 758 |  |
| CCCAGAGCTTCCGATTGGCTCTTCTGTGGTGGCGGG |  | 1170 |  |
| TGCAGCGCATCCTGGGACGTGCGGGCGGTGCATGAG |  | 923 |  |
| ATGAGCTATTTCCTGCCTTGTGGTCAGAGCCAGACT | 1640 | 4330 |  |
| ACGGTGCGTTTCCCCAACTACACCGCACGTCACGGA |  | 827 |  |
| GCCACACTGGCGGAAATGGTGGTTACTGTTCGAGCC | 3510 | 1560 |  |
| CATAGACCGGATGCCTCGTCAACCACAGAAACCAAT | 2620 | 2940 |  |
| ACAACTTCCTGTGGGATTTTTGGTGTCTGCGGCTCA |  | 2810 |  |

| Sequence | ETS1 binding intensity [1] | RUNX1 binding intensity [2] | RUNX1 binding intensity [3] |
| --- | --- | --- | --- |
| CCTTCCTTCCGGGGTCGGCCCCGCCCGCAAGCGCCG | 441 | 3960 |  |
| CAGTGCCAGCCGGAACTTGTGGTTCGGACCGTGGGT | 882 | 1420 | 1040 |
| GTTCATCCAGGAAACCCCAACCCAGTGCCGCAGTAT | 538 | 1080 |  |
| GTTGCAGGAAACGATGGGTTTTGTGGTATGAACTGC | 813 | 1700 |  |
| GAGGGACAGGATGCCGCCAGGAACCACAAGAGCTTC | 996 | 1300 |  |
| GCATTTACGGGCAGGAAATGAAACCACAGAGTACAA | 5420 | 3610 |  |
| GACACAAGACAGTTTCCGTCAGTGGTTAAGCCCTAA |  | 1270 |  |
| CCCGGCCCAGGAAACTTCAGACTTCACCGCAGCTTC |  | 1030 |  |
| CCGATGGCGGCGGAACTGTGGTCAGGGCTGCCCTGA | 365 | 921 |  |
| AGATGCAAACACAGGAAACTTGTGGTCTATGCTGCT | 1800 | 1160 | 803 |
| CAGGAGCAGTGTAGAGGAAGTGGTTTCCATCACGGA | 2630 | 1410 | 862 |
| GAGGAACCCAAAGTAGGATGTGGTTTTGCAATTGGA | 757 | 1770 |  |
| CAGCTGACAGGAAGGAGAGAACCACAGACAGTGCGA | 782 | 1260 |  |
| AGAGCCACATCCCGCGCAGAGGACCGCGGCGACCGG |  | 927 |  |
| CTTAGAGTACCAGGATGTGGTTTGGCCTGGGGGTGG | 1790 | 1800 | 1000 |
| GGTGGCCGCCGGAAGTGTGACCGCGGGAGGGGAGTG | 7650 | 2690 | 743 |
| CCCAGCCCTGCTGCCGGATGTGGTGAGGCCCAGGTG | 5030 | 5400 | 768 |
| GCCCCCGGCTGGGCAGGATGTGGTGGCAGCTGCAGG | 4040 | 1320 | 743 |
| TGGCAGAGCACATCCTGTGCGGTTTTCAGTTTTGCT | 1120 | 5430 | 2600 |
| TTCAACAGGATATTGCTTTGTTACCACAGGCCCTTT | 1590 | 1490 | 946 |
| AACAGGAAGTGGTCTTAGAGATCATGCGGTTCAGAG | 2220 | 2350 | 787 |
| CACGCCTGCGGAAGATGAAAACCACACGTCATGCAG | 448 | 915 | 960 |
| ACAGGAAGAGATATTATATCTCCCTGCGGTTGGTTT | 583 | 779 | 904 |
| TTTATCATGAATGCAGGATGTGGGCAGACTCACAGC | 2590 | 1280 | 691 |
| AGGTCGCCCTCCGGATGCGGTCCCCACACCGCCTGC | 1870 | 1490 | 857 |

| Sequence | ETS1 binding intensity [1] | RUNX1 binding intensity [2] | RUNX1 binding intensity [3] |
| --- | --- | --- | --- |
| CATTCAGTAAAAGGATGTGGTTTAGAACAGATGAAA | 1230 | 2150 | 958 |
| TGGGGCCCGGAAGCGCTGGCGCCTTGCGGCCAGAAG | 1500 | 952 | 707 |
| TGCAGTCGTGAAAAAGGAAGTGGTTAAAGTGGCTAC | 3680 | 1600 | 753 |
| GGACTCTGGCAGGAAGCTGTTTGTGGTTGTCACACC | 3140 | 1150 | 796 |
| CCACTGCCGGAAGGGGAACTGTGGGGGTGCGCGAGT | 1110 | 1040 | 820 |
| TTCAACAGGATGTGGGAACTTGACTCTCGCCGCAAA | 3560 | 3720 | 737 |
| GCACTGTAGGCAGGATGTGGGCAGGGGAAACTCAGG | 3720 | 2870 | 827 |
| GTTAGCGTGATCGGAGGATGTGGTTTTCCTCCCTCT | 1440 | 1930 | 942 |
| GATATGGCAGGAAGTAGGGCCTGGAAACCGCACGGC | 3390 | 2000 | 954 |
| GACCGAGAGGAAGCAGCAAGGATCCTGCGGTTCCAG | 505 | 875 | 821 |
| TCCAGCTCCACAGGATGTGGTGAGTGAAGCAGCAAG | 2590 | 2380 | 694 |
| AAATCACGTACCCGGAAACCACATGCACAGAAGTGG | 2010 | 1550 | 980 |
| GAGCGCAGGACGGAAGCTCGGTGCGGGTGCGGCCTC | 964 | 917 | 702 |
| TGTGTATGAGAACGGATATAGGTGGTTTTATAAGGA | 1890 | 941 | 756 |
| AGCAGCTGCCAGAGGAAGTCTGCGGTCGGAACAGGC | 1260 | 3400 | 1410 |
| GCCGGAAGCCACGCAGGGCCACGTCTGCGGTTCTGA | 976 | 1220 | 826 |
| GCAGTTTCAAGAGGATGTGGTCTCTTTCACTGCCTG | 1160 | 1080 | 724 |
| CAAGAGAAAGGAAGTGGAAGCTCTTGTGGTCTGGAA | 1460 | 1240 | 733 |
| CCCTTGCCAGAGGAAGCCACTGCCACCGCAGAAGCA | 417 | 1080 | 970 |
| GCTGATAGAACAGGATGTGGTAAAGAAGCAGGCCAA | 5330 | 7890 | 824 |
| CCGCCGCGACACTTCCGGCGGCCACCACAGGGTATT | 2700 | 2500 | 727 |
| CCGGGCTGCGGAAGGCGGGAACTCTGCGGTTCGCGG | 484 | 1090 | 861 |
| GGCCTTCATTACACAGGATGCGGTTGAAATGCATCA | 4110 | 1630 | 931 |
| GGGGCAGGAAGTGGAGGTTTGAAGTGGTTTAGAGTA | 1740 | 1350 | 799 |
| GGCCGGCTTCCGGGGCGGGTGGAAAGGAGCCACAAG | 501 | 1260 | 750 |

| Sequence | ETS1 binding intensity [1] | RUNX1 binding intensity [2] | RUNX1 binding intensity [3] |
| --- | --- | --- | --- |
| CAAGCCAACATCCTGACAGTTTAGAAACCACAGGAG | 464 | 1300 | 779 |
| TGGGGACCACTGTCAGGATGTGGTCACTGGAGTCAC | 1020 | 1540 | 831 |
| CAGCCTTGCCGGAAGGCAGAGTTTGTGGTCAGACCG | 1090 | 2500 | 1330 |
| AGCCTACATCCTGCACTGCTTAACCACAGCCCGCCT | 509 | 5470 | 1960 |
| GTGCTAGGACACAGGAAGCGATACCACAAAGAACAT | 3200 | 1790 | 818 |
| AGCAGGTATACCACTTCCTGTGGTTATCATTTGAGG | 2330 | 6540 | 966 |
| AACCAAACAGCCACAGGAAGTGGTTTCTGTGATTCA | 7840 | 1960 | 840 |
| GCCACACTTCCGGCGGGGCTGCGACCGCAGAGGGGC | 1170 | 3600 | 1140 |
| ACCTTGCCTAGAGGAAGTGGTTTTTCGAATCTGAGT | 2070 | 1540 | 739 |
| CCCGCTCACGCCGGAAGTGGTTTGCGTTTTCAAGAT | 14400 | 7390 | 741 |
| CTTAGCACTTCAGCCGGAAACCACAGCATACATTTC | 3980 | 2310 | 1460 |
| GGAGGTGGGGAGGAAGTTCTGAAACCACACACATTT | 749 | 1090 | 891 |
| CCATCCAGGAAGCTTATGGTGCAACCGCAGTGTGCC | 483 | 1620 | 943 |
| GCTGGTATGGCAGGAAGTTTCTCACCACAGTATACT | 3540 | 1160 | 780 |
| GCAGGACTTCCTGTGTTGTGCTAACCTCAAATTACA | 975 | 2030 | 859 |
| GCCGGCGGCCGGAAGTCTATCCCGCAGAAGCGCAGC | 9360 | 1900 | 736 |
| GGCCGACGGGAAGTGTAGTCCGGCCTGCGGTCCGGG | 801 | 1050 | 704 |
| GGCCTGTCACACACAGGAAGCGGTCACAGAAAAGCT | 4530 | 2140 | 795 |
| AGGCTGTGTGAAGGATGTGGTCAGGCGGAGGCCAGG | 604 | 1600 | 921 |
| CGGTGGCTTCCGGCCCATGGCGGTGGTTGGTGACTC | 807 | 1840 | 770 |
| CCCACTGCGCCAGGATGTGGTCAGGTCGGTGACGTT | 1560 | 3410 | 886 |
| AGTGCAGAGTGGACAGGATGTGGTGGAGGTGAGAGA | 5690 | 1500 | 723 |
| AATTGAGACAGGAAATGTTGGTTTGTGGTCAGGCAC | 5020 | 3130 | 1170 |
